CYP2C9 inhib: inhibitors of human CYP2C9. P11712. CYP2C9 Supersomes, luciferin-H conversion, luminescence. inhibition, % at 5 µM. actives 20% (n = 96,000);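 active means blocking of liver enzyme CYP2C9 beyond about 50% at 5 µM, limit read from the data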
CYP2C19 activ: activators of human cytochrome P450 2C19; recombinant CYP2C19, luciferin-H EGE luminescence; hits give high values; 0 = fully inhibited enzyme, 1 = untreated enzyme; activation factor at 5 µM; 96,000 tested, under 10 active; AID 1025;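 active means activation factor of at least 2 at 5 µM in the primary screen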;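 further: 0 = wells with 2.5 mM tranylcypromine and 1 = vehicle-only wells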
CYP2C9 act: increases human cytochrome P450 2C9 activity; P11712; activation factor at 5 µM; recombinant CYP2C9, luciferin-H conversion, luminescence; hits give high values; factor 1 = untreated enzyme, 0 = blocked; actives 1.4% (n = 96,000);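 active means activation factor of 2 or more for CYP2C9 at a 5 µM dose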;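 further: 0 = sulfaphenazole-blocked wells and 1 = vehicle-only wells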
CYP2C19 inh: inhibitors of human CYP2C19 | inhibition, % at 5 µM | CYP2C19 Supersomes, luciferin-H EGE luminescence, 30 min | P33261 | actives 21% (n = 96,000);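 active means CYP2C19 inhibition above a set limit at 5 µM in the primary screen, cut at about 50% in these data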;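 further: plate controls were negative control wells for no effect and 2.5 mM tranylcypromine positive control for full effect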
EphB4 ephrin blk: antagonists of human EphB4-ephrin-B2 interaction | P54760 | EphB4 LBD / TNYL-RAW-Alexa532 peptide, fluorescence polarization | inhibition, % at 7 µM | actives 0.15% (n = 97,000) | AID 720;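 active means inhibition above the screen-wide mean inhibition plus 3 SD, cut at about 15% in these data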;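 further: 0% = DMSO wells and 100% = excess unlabeled TNYL-RAW peptide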
Numbers without * were called inactive; x = no result given. Most compounds without a hit are left out; they make up all but 27% or so of the library.

SMILES | CYP2C9 inhib | CYP2C19 activ | CYP2C9 act | CYP2C19 inh | EphB4 ephrin blk
CCOC(=O)c1[nH]nc(C(=O)c2ccc(Br)cc2)c1O | 0 | 1.1 | 1 | -7 | 7
Cc1cc(C)n(-c2cccc(Cl)c2)c(=O)c1C#N | 13 | 0.8 | 0.9 | 16 | -5
O=C(OCN1C(=O)c2ccccc2C1=O)C1CCCCC1 | -13 | 1 | 1.1 | 4 | -8
O=C(c1cccc(C(=O)N2CCN(c3ccccc3)CC2)c1)N1CCN(c2ccccc2)CC1 | 34 | 0.6 | 0.7 | 41 | -4
COc1ccc(C(C#N)Nc2ccccc2OC)cc1 (configuration not stated) | -24 | 0.8 | 1.2 | 22 | 6
CCOc1c(Br)cc(C2NS(=O)(=O)N=C3CCCCCN32)cc1OC (configuration not stated) | 66* | 0.3 | 0.3 | 68* | 2
CCN(c1ccccc1)c1ncnc2c1cnn2-c1ccccc1 | 26 | 0.8 | 0.7 | 18 | 3
CCOc1ccc2c(=O)c(Oc3ccccc3OCC)coc2c1 | -105 | 0.3 | 2.1* | 74* | -5
Cc1ccccc1C(O)c1ccncc1 (configuration not stated) | 74* | 0.3 | 0.3 | 68* | 3
CCOc1nc(NCCc2ccc(OC)c(OC)c2)nc(NC(C)(C)CO)n1 | -6 | 0.8 | 1.1 | 18 | 1
Cc1ccc(CS(=O)(=O)CCC(=O)NCc2ccc3c(c2)OCO3)cc1 | 22 | 0.9 | 0.8 | 14 | -4
Cc1ccc(-n2nc(C)c3c2OC(N)=C(C#N)C3c2ccoc2)cc1 (configuration not stated) | 64* | 0.7 | 0.4 | 26 | -2
O=C(NCCN1CCOCC1)C1CCN(c2ncnc3c2sc2cccc(F)c23)CC1 | 22 | 0.9 | 0.8 | 11 | -1
O=C(CN1CCN(S(=O)(=O)c2ccccc2)CC1)NC(=O)NC1CCCCC1 | 74* | 0.5 | 0.3 | 55* | 1
COc1ccc(NC(=O)COC(=O)c2c(-c3ccccc3)noc2C)cc1 | 27 | 0.5 | 0.7 | 53* | -2
COc1ccccc1NC(=O)CN1CCN(C2c3ccccc3-c3ccccc32)CC1 | 96* | 0.2 | 0 | 81* | -2
Cc1c(N2C(=O)C(C)SC23C(=O)Nc2ccccc23)c(=O)n(-c2ccccc2)n1C (configuration not stated) | -20 | 1.2 | 1.2 | -21 | -2
Cc1ccc(-c2nc(C#N)c(N3CCCCC3)o2)cc1 | 9 | 0.9 | 0.9 | 7 | -3
O=C(OCn1cncn1)c1ccc(Cl)cc1Cl | 38 | 0.5 | 0.6 | 50 | 6
Cc1c(NS(=O)(=O)c2ccc(Br)s2)c(=O)n(-c2ccccc2)n1C | 54* | 0.5 | 0.5 | 47 | -5
COc1ccc(OC)c(C(c2nnnn2CC2CCCO2)N2CCN(C3CCCC3)CC2)c1 (configuration not stated) | 14 | 0.9 | 0.9 | 13 | -2
CCOC(=O)CCNC(=O)Nc1ccc2nc(C)n(Cc3cccc(Cl)c3)c(=O)c2c1 | 81* | 0.4 | 0.2 | 62* | -5
O=C(Oc1cccc(Oc2ccccc2)c1)N1CCOCC1 | 0 | 0.4 | 1 | 63* | 2
CCCCNC(=O)c1c(C)cc(=O)oc1C | -34 | 1.1 | 1.3 | -15 | 5
NC(=O)/C=C\C(=O)Nc1cccc(C(F)(F)F)c1 | 3 | 0.9 | 1 | 11 | -1
SMILES | CYP2C9 inhib | CYP2C19 activ | CYP2C9 act | CYP2C19 inh | EphB4 ephrin blk
O=C1OCCC1Sc1nnc(-c2cccc(Br)c2)o1 (configuration not stated) | 8 | 0.5 | 0.9 | 47 | -2
Cc1ccc(Nc2nc(C(=O)NCCCN3CCOCC3)cs2)cc1 | 26 | 0.7 | 0.7 | 28 | 3
CCOc1ccc(CN(C)CC(=O)c2c(N)n(Cc3ccccc3)c(=O)n(CC)c2=O)cc1OC | -31 | 1.2 | 1.3 | -16 | 4
CCOC(=O)CSc1nc2ccccc2c(=O)n1NC(=O)c1ccccc1 | 67* | 1 | 0.3 | 2 | 1
CS(=O)(=O)NCc1csc(-c2ccccc2)n1 | 7 | 0.9 | 0.9 | 5 | 9
O=c1c(-c2ccc(Br)cc2)coc2c(CN3CCOCC3)c(O)ccc12 | 58* | 0.8 | 0.4 | 19 | 1
Cc1nc(NC(=O)c2oc3ccccc3c2C)sc1C(=O)N(C)C | x | x | x | x | 2
C=CCOC(=O)c1[nH]c2c(c1C)C(=O)CC(c1ccco1)C2 (configuration not stated) | 80* | 0 | 0.2 | 96* | x
O=C(NCc1ccccc1F)c1ccc2c(c1)OCO2 | 10 | 0.3 | 0.9 | 73* | 1
COc1cccc(NC(=O)CN2CCN(c3ccccc3F)CC2)c1 | 67* | 0.4 | 0.3 | 62* | -3
COCCNS(=O)(=O)c1ccc(-c2ccc(C)cc2)cc1 | 93* | 0.3 | 0.1 | 74* | -1
CCC(C)(C)c1ccc(OCCN2C(=O)NC(C)(C)C2=O)cc1 | 76* | 0.1 | 0.2 | 89* | 2
O=C(CSc1nc2ccccc2c(=O)n1Cc1ccco1)c1ccccc1 | 72* | 0.7 | 0.3 | 34 | -12
COc1ccc(N(CC(=O)N/N=C/c2ccco2)S(=O)(=O)c2ccccc2)cc1 | 20 | 0.4 | 0.8 | 60* | 3
O=C(Cn1nc(C(F)(F)F)c2c1CCC2)N1CCN(c2ccccc2)CC1 | -126 | 0.1 | 2.3* | 89* | 12
CCCCN(C(=O)NC(=O)C1=C(N2CCOCC2)/C(=C/c2ccccc2)CC1)S(C)(=O)=O | 78* | 0.2 | 0.2 | 79* | x
C=CCSc1nc(N)c(C(=O)Nc2ccccc2C)cc1C(N)=O | 66* | 0.3 | 0.3 | 68* | 1
COc1ccc(-n2ccnc2SCC(=O)NCc2ccc3c(c2)OCO3)cc1 | 94* | 0 | 0.1 | 100* | -5
CC(C)OCCCN1CN(S(=O)(=O)c2cccc(Cl)c2)c2nc3ccccc3nc21 | 81* | 0.5 | 0.2 | 54* | -3
Cc1ccc2nc(C)c(C)nc2c1N | 14 | 0.2 | 0.9 | 77* | 0
CSc1nc2nccc(/C=C\c3ccccc3)n2n1 | 25 | 0.6 | 0.8 | 38 | 0
O=S(=O)(NCC(c1cccnc1)N1CCN(c2ccc(F)cc2)CC1)c1cccs1 (configuration not stated) | 58* | 0.1 | 0.4 | 88* | x
Cc1onc(-c2ccccc2)c1C(=O)Nc1cc(C(F)(F)F)ccc1N1CCOCC1 | 56* | 0.4 | 0.4 | 65* | 6
CC(C)COC(=O)C(C#N)c1nc2ccccc2nc1N1CCN(Cc2ccc3c(c2)OCO3)CC1 (configuration not stated) | 79* | 0.5 | 0.2 | 49 | 6
CC(C)(O)c1nnn(-c2ccccc2)c1C(F)(F)F | -10 | 0.3 | 1.1 | 75* | 3
COc1ccc(C(C(=O)NC(C)(C)C)N(Cc2cccs2)C(=O)CCC(=O)Nc2cc(C)on2)cc1 (configuration not stated) | x | x | x | x | -1
COC(=O)Cn1c(C)c(C#N)c2ccccc21 | x | x | x | x | 0
Cc1cc(C)c2c(=O)[nH]n(C(C)C)c2n1 | -25 | 0.9 | 1.2 | 10 | x
Nc1nnc(SCc2ccccc2)n1-c1ccccc1 | x | x | x | x | -1
O=C(COC(=O)C1CC2C=CC1C2)NCc1ccco1 (configuration not stated) | 16 | 0.4 | 0.8 | 64* | -3

Screens as filed in PubChem.
